Records with an inconclusive call do not appear. Calls of active or inactive are those of the source. Calls come from the whole dose curve; as a rule, active = well fitted inhibition curve with a large enough effect; inconclusive = small, poorly fitted or top-dose-only effect; inactive = flat fitted curve, though single readings scatter.
How the values were obtained:
Experiment in all cases: qHTS profiling for inhibitors of Plasmodium falciparum proliferation (AID 504749); note: nearly all actives have a fitted effect of over 60% in size
Conditions in all cases: P. falciparum in erythrocytes, SYBR Green DNA, 72 h; series mostly up to 28.7 µM
CP250 = tested on: CP250
Method in brief: (§1)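 P. falciparum-infected erythrocytes (0.3% parasitemia, 2.5% hematocrit final) were exposed to compounds for 72 h at 37 C in 5% CO2, then lysed with SYBR Green buffer overnight at room temperature; parasite DNA fluorescence was normalized to artemisinin and DMSO controls.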

CP252 = tested on: CP252
Method in brief: as §1

CP256 = tested on: CP256
Method in brief: as §1

CP262 = tested on: CP262
Method in brief: as §1

CP265 = tested on: CP265
Method in brief: as §1

CP268 = tested on: CP268
Method in brief: as §1

CP269 = tested on: CP269
Method in brief: as §1

CP286 = tested on: CP286
Method in brief: as §1

CP291 = tested on: CP291
Method in brief: as §1

CP297 = tested on: CP297
Method in brief: as §1

CP305 = tested on: CP305
Method in brief: as §1

CP315 = tested on: CP315
Method in brief: as §1

CP325 = tested on: CP325
Method in brief: as §1

CP329 = tested on: CP329
Method in brief: as §1

CP335 = tested on: CP335
Method in brief: as §1

DFO2036 = tested on: DFO2036
Method in brief: as §1

DIV17 = tested on: DIV17
Method in brief: as §1

DIV30 = tested on: DIV30
Method in brief: as §1

Dd2 = tested on: Dd2
Method in brief: as §1

ECU = tested on: ECU
Method in brief: as §1

FAB9 = tested on: FAB9
Method in brief: as §1

GB4 = tested on: GB4
Method in brief: as §1

HB3 = tested on: HB3
Method in brief: as §1

JCK = tested on: JCK
Method in brief: as §1

N140 = tested on: N140
Method in brief: as §1

P93_24 = tested on: P93_24
Method in brief: as §1

P94_40 = tested on: P94_40
Method in brief: as §1

PAD = tested on: PAD
Method in brief: as §1

PC49 = tested on: PC49
Method in brief: as §1

SC27B = tested on: SC27B
Method in brief: as §1

TAB109 = tested on: TAB109
Method in brief: as §1

TAB113 = tested on: TAB113
Method in brief: as §1

TAB165 = tested on: TAB165
Method in brief: as §1

Measured: Potency

CO[C@H]1[C@@H](O)CC(OC2[C@@H](O)CC(OC3[C@@H](O)C[C@H](OC4CC[C@@]5(C)C(CCC6C5CC(O)[C@]5(C)[C@H](C7=CC(=O)OC7)CCC65O)C4)O[C@@H]3C)O[C@@H]2C)O[C@@H]1C (stereo partly drawn)
inactive: CP250 | CP252 | CP256 | CP262 | CP265 | CP268 | CP269 | CP286 | CP291 | CP297 | CP305 | CP315 | CP325 | CP329 | CP335 | DFO2036 | DIV17 | DIV30 | Dd2 | ECU | FAB9 | GB4 | HB3 | JCK | N140 | P93_24 | P94_40 | PAD | PC49 | SC27B | TAB109 | TAB113 | TAB165
